In PubChem BioAssay (NCI):
This is part of a sample that, as a whole, favours compounds with a hit. Of some 79,000 tested, about 15% had one in any assay. Values without a mark were called inactive. Calls of active or inactive are those of the source. Cut-off read from the data, not from the text of the source: active = growth inhibition above about 70%; inactive = the rest.

How the values were obtained:
[1] = NCI Yeast Anticancer Drug Screen. Data for the mlh1 strain (AID 171);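 note: 0% = growth of vehicle-treated control cultures of the same strain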; conditions: S. cerevisiae mlh1 strain growth inhibition, active compounds read high
How it was run: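 Read-out: growth inhibition versus vehicle controls. Strain: engineered yeast with a defined DNA repair or cell cycle defect, compound-treated.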

[2] = NCI Yeast Anticancer Drug Screen. Data for the sgs1 strain (AID 173);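 note: 0% = growth of vehicle-only control cultures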; conditions: S. cerevisiae sgs1 mutant, active compounds read high
How it was run: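 Read-out: yeast growth inhibition relative to vehicle controls, following compound exposure of a strain with a defined DNA repair/cell cycle alteration.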

[3] = NCI Yeast Anticancer Drug Screen. Data for the mlh1 rad18 strain (AID 175); conditions: S. cerevisiae mlh1 rad18 strain growth inhibition, active compounds read high
How it was run: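 Yeast w/ defined DNA-repair lesions; compound exposure; growth vs vehicle controls → % inhibition.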

[4] = NCI Yeast Anticancer Drug Screen. Data for the rad18 strain (AID 177); conditions: S. cerevisiae rad18 mutant growth inhibition, active compounds read high
How it was run: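 Readout: growth inhibition vs vehicle controls. Cells: genetically altered yeast strain, DNA repair defect.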

[5] = NCI Yeast Anticancer Drug Screen. Data for the rad52 strain (AID 147);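 note: 0% = growth of vehicle-treated control cultures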; conditions: S. cerevisiae rad52 mutant growth inhibition, active compounds read high
How it was run: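 Read-out: growth inhibition versus vehicle-treated controls. Cells were a DNA repair-deficient yeast strain treated with compounds.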

[6] = NCI Yeast Anticancer Drug Screen. Data for the rad50EPP+ strain (AID 151);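 note: 0% = growth of vehicle-treated control cultures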; conditions: S. cerevisiae rad50 mutant strain, active compounds read high
How it was run: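 Growth inhibition read against vehicle controls in rad50EPP+ yeast, a strain altered in DNA damage repair, after compound exposure.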

[7] = NCI Yeast Anticancer Drug Screen. Data for the mgt1 strain (AID 153); conditions: S. cerevisiae mgt1 mutant growth inhibition, active compounds read high
How it was run: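 mgt1 yeast grown with test compound; read-out is growth inhibition versus vehicle-treated cultures.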

[8] = NCI Yeast Anticancer Drug Screen. Data for the rad50 strain (AID 155);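 note: 0% = growth of vehicle-only cultures of the same strain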; conditions: S. cerevisiae rad50 strain growth inhibition, active compounds read high
How it was run: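 Genetically altered yeast (DNA repair pathway); compound treatment; growth inhibition vs vehicle ctrl.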

[9] = NCI Yeast Anticancer Drug Screen. Data for the mec2-1 strain (AID 157); conditions: S. cerevisiae mec2-1 strain, active compounds read high
How it was run: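 Yeast mec2-1 mutant treated with compound. Readout: growth inhibition vs vehicle controls.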

[10] = NCI Yeast Anticancer Drug Screen. Data for the rad14 strain (AID 159);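 note: 0% = growth of vehicle-treated control cultures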; conditions: S. cerevisiae rad14 strain growth inhibition, active compounds read high
How it was run: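 Test compounds were applied to a repair-deficient yeast strain. Its growth was then compared with that of cultures given vehicle alone, and inhibition was expressed relative to those controls.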

[11] = NCI Yeast Anticancer Drug Screen. Data for the sgs1 mgt1 strain (AID 161);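 note: 0% = growth of cultures given vehicle only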; conditions: S. cerevisiae sgs1 mgt1 strain, active compounds read high
How it was run: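 Read-out: growth inhibition vs vehicle controls. Cells: mutant yeast strain deficient in DNA damage repair.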

[12] = NCI Yeast Anticancer Drug Screen. Data for the cln2 rad14 strain (AID 165);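 note: 0% = growth equal to vehicle treated cultures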; conditions: S. cerevisiae cln2 rad14 strain, active compounds read high
How it was run: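 cln2 rad14 yeast strain; compound exposure; growth inhibition read vs vehicle controls.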

[13] = NCI Yeast Anticancer Drug Screen. Data for the bub3 strain (AID 167); conditions: S. cerevisiae bub3 mutant strain, active compounds read high
How it was run: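 Yeast carrying a defined mutation is treated with each compound, and growth is compared with that of vehicle-exposed cells to give inhibition.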

[14] = NCI Yeast Anticancer Drug Screen. Data for the wt2 strain (AID 169);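 note: 0% = growth of vehicle-treated yeast cultures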; conditions: S. cerevisiae wt2 strain growth inhibition, active compounds read high
How it was run: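 Read-out: growth inhibition versus vehicle-treated control cultures after compound exposure of the yeast strain.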

[15] = NCI Yeast Anticancer Drug Screen. Data for the CLN2oe strain (AID 163);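 note: 0% = growth of vehicle-only control cultures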; conditions: S. cerevisiae CLN2oe strain, active compounds read high
How it was run: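 Read-out: yeast growth inhibition, expressed relative to vehicle-only controls. The strain bears an engineered cell-cycle alteration.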

[16] = at 5.0 µM (retest, dose inferred, filed as 0.5)
[17] = at 50.0 µM (retest, dose inferred, filed as 5.0)

Cc1ccc(Nc2n[nH]c(=S)s2)c(C)c1
growth inhibition ([1]; at 1.2 µM): -9% | growth inhibition ([1]; at 3.7 µM): 6% | growth inhibition ([1]; at 11.0 µM): 19% | growth inhibition ([1]; at 33.0 µM): 64% | growth inhibition ([1]; at 100.0 µM): 89% (active) | growth inhibition ([2]; at 1.2 µM): -29% | growth inhibition ([2]; at 3.7 µM): -28% | growth inhibition ([2]; at 11.0 µM): 9% | growth inhibition ([2]; at 33.0 µM): 51% | growth inhibition ([2]; at 100.0 µM): 93% (active) | growth inhibition [3, 16]: 1% | growth inhibition [3, 17]: 19% | growth inhibition ([3]; at 50.0 µM): 24.4% | growth inhibition ([4]; at 1.2 µM): -27% | growth inhibition ([4]; at 3.7 µM): -25% | growth inhibition ([4]; at 11.0 µM): -13% | growth inhibition ([4]; at 33.0 µM): 39% | growth inhibition ([4]; at 100.0 µM): 93% (active)

COC(=O)/C(C#N)=C\NC(=S)C(N)=S
growth inhibition ([5]; at 1.2 µM): -6% | growth inhibition ([5]; at 3.7 µM): 24% | growth inhibition ([5]; at 11.0 µM): 86% (active) | growth inhibition ([5]; at 33.0 µM): 99% (active) | growth inhibition ([5]; at 100.0 µM): 98% (active) | growth inhibition ([6]; at 1.2 µM): -24% | growth inhibition ([6]; at 3.7 µM): -24% | growth inhibition ([6]; at 11.0 µM): 2% | growth inhibition ([6]; at 33.0 µM): 64% | growth inhibition ([6]; at 100.0 µM): 97% (active) | growth inhibition ([7]; at 1.2 µM): 9% | growth inhibition ([7]; at 3.7 µM): 21% | growth inhibition ([7]; at 11.0 µM): 79% (active) | growth inhibition ([7]; at 33.0 µM): 99% (active) | growth inhibition ([7]; at 100.0 µM): 98% (active) | growth inhibition ([8]; at 1.2 µM): 12% | growth inhibition ([8]; at 3.7 µM): 30% | growth inhibition [8, 16]: 2% | growth inhibition ([8]; at 11.0 µM): 90% (active) | growth inhibition ([8]; at 33.0 µM): 98% (active) | growth inhibition [8, 17]: 98% (active) | growth inhibition ([8]; at 50.0 µM): 88.5% (active) | growth inhibition ([8]; at 100.0 µM): 97% (active) | growth inhibition ([9]; at 1.2 µM): -5% | growth inhibition ([9]; at 3.7 µM): 24% | growth inhibition [9, 16]: -1% | growth inhibition ([9]; at 11.0 µM): 98% (active) | growth inhibition ([9]; at 33.0 µM): 99% (active) | growth inhibition [9, 17]: 99% (active) | growth inhibition ([9]; at 50.0 µM): 93.2% (active) | growth inhibition ([9]; at 100.0 µM): 98% (active) | growth inhibition ([10]; at 1.2 µM): 4% | growth inhibition ([10]; at 3.7 µM): 15% | growth inhibition ([10]; at 11.0 µM): 98% (active) | growth inhibition ([10]; at 33.0 µM): 99% (active) | growth inhibition ([10]; at 100.0 µM): 98% (active) | growth inhibition [11, 16]: 13% | growth inhibition [11, 17]: 98% (active) | growth inhibition ([11]; at 50.0 µM): 91.1% (active) | growth inhibition [12, 16]: 22% | growth inhibition [12, 17]: 99% (active) | growth inhibition ([12]; at 50.0 µM): 89.5% (active) | growth inhibition ([13]; at 1.2 µM): 24% | growth inhibition ([13]; at 3.7 µM): 34% | growth inhibition [13, 16]: 4% | growth inhibition ([13]; at 11.0 µM): 99% (active) | growth inhibition ([13]; at 33.0 µM): 99% (active) | growth inhibition [13, 17]: 99% (active) | growth inhibition ([13]; at 50.0 µM): 91.3% (active) | growth inhibition ([13]; at 100.0 µM): 98% (active) | growth inhibition ([14]; at 1.2 µM): -6% | growth inhibition ([14]; at 3.7 µM): 10% | growth inhibition ([14]; at 11.0 µM): 40% | growth inhibition ([14]; at 33.0 µM): 99% (active) | growth inhibition ([14]; at 100.0 µM): 98% (active) | growth inhibition ([1]; at 1.2 µM): 17% | growth inhibition ([1]; at 3.7 µM): 32% | growth inhibition ([1]; at 11.0 µM): 98% (active) | growth inhibition ([1]; at 33.0 µM): 99% (active) | growth inhibition ([1]; at 100.0 µM): 98% (active) | growth inhibition ([2]; at 1.2 µM): 9% | growth inhibition ([2]; at 3.7 µM): 25% | growth inhibition ([2]; at 11.0 µM): 86% (active) | growth inhibition ([2]; at 33.0 µM): 99% (active) | growth inhibition ([2]; at 100.0 µM): 98% (active) | growth inhibition [3, 16]: 50% | growth inhibition [3, 17]: 98% (active) | growth inhibition ([3]; at 50.0 µM): 89.3% (active) | growth inhibition ([4]; at 1.2 µM): -4% | growth inhibition ([4]; at 3.7 µM): 16% | growth inhibition ([4]; at 11.0 µM): 53% | growth inhibition ([4]; at 33.0 µM): 99% (active) | growth inhibition ([4]; at 100.0 µM): 98% (active)

CCCCOc1ccc2nc(C)cc(N=[N+]=[N-])c2c1
growth inhibition ([5]; at 1.2 µM): 8% | growth inhibition ([5]; at 3.7 µM): 9% | growth inhibition ([5]; at 11.0 µM): 14% | growth inhibition ([5]; at 33.0 µM): 20% | growth inhibition ([5]; at 100.0 µM): 86% (active) | growth inhibition ([6]; at 1.2 µM): -1% | growth inhibition ([6]; at 3.7 µM): -3% | growth inhibition ([6]; at 11.0 µM): 0% | growth inhibition ([6]; at 33.0 µM): 10% | growth inhibition ([6]; at 100.0 µM): 45% | growth inhibition ([7]; at 1.2 µM): 6% | growth inhibition ([7]; at 3.7 µM): 7% | growth inhibition ([7]; at 11.0 µM): 12% | growth inhibition ([7]; at 33.0 µM): 32% | growth inhibition ([7]; at 100.0 µM): 90% (active) | growth inhibition ([8]; at 1.2 µM): 4% | growth inhibition ([8]; at 3.7 µM): -4% | growth inhibition [8, 16]: 19% | growth inhibition ([8]; at 11.0 µM): -1% | growth inhibition ([8]; at 33.0 µM): 33% | growth inhibition [8, 17]: 49% | growth inhibition ([8]; at 50.0 µM): 19.7% | growth inhibition ([8]; at 100.0 µM): 92% (active) | growth inhibition ([9]; at 1.2 µM): 11% | growth inhibition ([9]; at 3.7 µM): 8% | growth inhibition [9, 16]: 7% | growth inhibition ([9]; at 11.0 µM): 14% | growth inhibition ([9]; at 33.0 µM): 28% | growth inhibition [9, 17]: -1% | growth inhibition ([9]; at 50.0 µM): 23.8% | growth inhibition ([9]; at 100.0 µM): 79% (active) | growth inhibition ([10]; at 1.2 µM): 7% | growth inhibition ([10]; at 3.7 µM): 5% | growth inhibition ([10]; at 11.0 µM): 11% | growth inhibition ([10]; at 33.0 µM): 48% | growth inhibition ([10]; at 100.0 µM): 98% (active) | growth inhibition [11, 16]: 12% | growth inhibition [11, 17]: -13% | growth inhibition ([11]; at 50.0 µM): 91.2% (active) | growth inhibition ([15]; at 1.2 µM): 7% | growth inhibition ([15]; at 3.7 µM): 6% | growth inhibition ([15]; at 11.0 µM): 12% | growth inhibition ([15]; at 33.0 µM): 28% | growth inhibition ([15]; at 100.0 µM): 64% | growth inhibition [12, 16]: 6% | growth inhibition [12, 17]: 70% (active) | growth inhibition ([12]; at 50.0 µM): 40.8% | growth inhibition ([13]; at 1.2 µM): 11% | growth inhibition ([13]; at 3.7 µM): 9% | growth inhibition [13, 16]: 5% | growth inhibition ([13]; at 11.0 µM): 12% | growth inhibition ([13]; at 33.0 µM): 31% | growth inhibition [13, 17]: 33% | growth inhibition ([13]; at 50.0 µM): 37% | growth inhibition ([13]; at 100.0 µM): 87% (active) | growth inhibition ([14]; at 1.2 µM): 7% | growth inhibition ([14]; at 3.7 µM): 6% | growth inhibition ([14]; at 11.0 µM): 10% | growth inhibition ([14]; at 33.0 µM): 33% | growth inhibition ([14]; at 100.0 µM): 93% (active) | growth inhibition ([2]; at 1.2 µM): 12% | growth inhibition ([2]; at 3.7 µM): 13% | growth inhibition ([2]; at 11.0 µM): 15% | growth inhibition ([2]; at 33.0 µM): 41% | growth inhibition ([2]; at 100.0 µM): 96% (active) | growth inhibition [3, 16]: 8% | growth inhibition [3, 17]: 93% (active) | growth inhibition ([3]; at 50.0 µM): 74.2% (active) | growth inhibition ([4]; at 1.2 µM): 16% | growth inhibition ([4]; at 3.7 µM): 19% | growth inhibition ([4]; at 11.0 µM): 23% | growth inhibition ([4]; at 33.0 µM): 51% | growth inhibition ([4]; at 100.0 µM): 96% (active)
